From PubChem BioAssay
Rows were chosen to be rich in hits. Some 1.6% of all compounds tested hit in one or more screens of this group.
PERK inhibitor – block of dimerizer-induced PERK translation repression, primary screen, PERK inhibitor project, CHO PERK-DD cells, SEAP luminescence, HTS | Eukaryotic translation initiation factor 2-alpha kinase 3 (Homo sapiens), Q9NZJ5 | inhibition, % at 5.6 µM | CHO PERK-DD fusion, SEAP luminescence translation reporter | actives 0.17% (n = 220,000);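 active means inhibition above the mean inhibition of all tested compounds plus 3 SD, set separately per screening campaign, cut at about 2.9% in these data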;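 further: PERK kinase domain activated by AP20187 dimerizer at 100 nM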
eIF4H inh – human eIF4H binding inhibitors, primary screen, translation initiation inhibitor project, biochemical, uHTS, fluorescence polarization; Eukaryotic translation initiation factor 4H (Homo sapiens), Q15056; eIF4H fluorescence polarization binding assay; inhibition, % at 35 µM; actives 0.94% (n = 290,000); AID 2012, 2009;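 further: calls also rest on retests at 20 µM and on dose response follow-up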
eIF4E-4G inh – eIF4E–eIF4G protein interaction inhibitors, primary screen, biochemical, uHTS, TR-FRET, eIF4GI fragment; actives 0.37% (n = 220,000); TR-FRET eIF4E-eIF4GI(517-606) binding, 2 h; inhibition, % at 21.7 µM; AID 782, 2007;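 active means inhibition above about 30%, limit read from the data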
PABP FP inh – PABP poly(A) RNA binding inhibitors, primary screen, biochemical, fluorescence polarization, uHTS; AID 2014, 2009; actives 1% (n = 290,000); calls only at 35 µM;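 further: calls also rest on retests at 20 µM and on dose response follow-up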
MLLE-PAM2 inh – inhibitors of PABP1 MLLE–PAM2 peptide binding, primary screen, biochemical, fluorescence polarization, FITC-PAM2, GST-MLLE; inhibition, % at 20 µM; AID 588489, 2011; Polyadenylate-binding protein 1 (Homo sapiens), P11940; actives 0.36% (n = 360,000); in the data active means inhibition above about 35%, passing the limit was not always enough
Numbers stand for hits; – = inactive; ? = inconclusive; · = no result given; + = active, no number; [ ] = remark or other dose. Unless noted, how the calls were made is not given here.

SMILES	PERK inhibitor	eIF4H inh	eIF4E-4G inh	PABP FP inh	MLLE-PAM2 inh
CC(C)c1ccc(N2C(=O)CC(Sc3ncccn3)C2=O)cc1 (centres undefined)	·	–	·	–	39
C[C@H]1CN([C@@H](C)CO)C(=O)c2cc(Br)cnc2O[C@H]1CN(C)C(=O)c1ccccn1	·	·	·	·	–
Cc1ccc(NC(=O)CN2C(=O)N/C(=C/c3ccccc3OCc3cccc(C(=O)O)c3)C2=O)cc1	·	·	·	·	–
Cc1cc(C)nc(SCc2nnc(SCC(=O)O)n2-c2ccccc2)n1	–	–	–	–	–
COc1cccc(CN2C(=O)c3cccc(N)c3C2=O)c1	–	88	–	+	–
Cc1cc(C)n2nc(C(=O)NCc3ccccc3)nc2n1	–	–	–	–	–
Cc1sc2ncnc(N/N=C/c3cccc(O)c3)c2c1C	–	–	–	–	–
CN1CCN(C(=O)C2=C[C@H](c3ccc(C(F)(F)F)cc3)C[C@H](OCc3ccc(CO)cc3)O2)CC1	–	–	–	–	–
CC1(C)CC(=O)C(C(C2=C(O)CC(C)(C)CC2=O)c2ccc(O)c([N+](=O)[O-])c2)=C(O)C1	–	–	–	–	–
CCCCOc1ccc(C(=O)N/N=C/c2ccc(OCCN3CCCCC3)c(OC)c2)cc1	–	–	–	–	–
O=c1cc(-c2ccccc2Cl)oc2cccc(O)c12	–	–	–	–	–
CN1CCN(C2=C(Cl)C(=O)C(c3cnc(N4CCCCC4)s3)=C(Cl)C2=O)CC1	–	?	53.6[fluorescence artefact?]	–	–
Cc1ccc(-n2c(SCC(=O)N/N=C/c3c(C)nn(-c4ccccc4)c3C)nc3ccccc3c2=O)cc1	–	–	–	–	38
NC(=O)c1ccc2c(c1)S(=O)(=O)c1ccccc1C2=O	–	–	–	–	–
O=C1/C(=C/c2ccco2)SC(=S)N1CCC(=O)N1CCCCC1CCO (centres undefined)	·	·	·	·	–
Nc1[nH]c(=O)[nH]c(=O)c1N=Cc1ccccc1	·	·	·	·	68.4
COc1ccc(NC(=O)CSc2nc(O)cc(=O)[nH]2)c(OC)c1	–	–	95.6	–	–
COc1ccc(O)c(/C=N/c2sc(C)c(C)c2C#N)c1	–	–	–	+	–
O=C(CSc1ccccn1)Nc1ccc2c(c1)C(=O)c1ccccc1C2=O	–	–	–	–	–
CCN=c1scc(C)n1/N=C/c1ccc(O)c(O)c1O	–	82	–	+	–
CCN(CC(=O)Nc1c(F)cccc1F)C(=O)c1cccnc1Sc1ccccc1	·	·	·	·	–
Cc1cccc2c1N(C(=O)c1ccco1)C(C)(C)c1ssc(=S)c1-2	–	–	–	–	–
CCOC(=O)c1ccc(N2C(=O)[C@@H](c3ccccc3)[C@H]2c2ccccc2)cc1	·	·	·	·	–
O=C(OCc1nnc(-c2ccccc2)o1)c1ccc(Cl)cc1	–	–	–	–	–
CON/C=N/C(=S)Nc1ncc(C(F)(F)F)cc1Cl	–	–	–	–	42
SMILES	PERK inhibitor	eIF4H inh	eIF4E-4G inh	PABP FP inh	MLLE-PAM2 inh
CC1CCCCC1NC(=O)C1CCC(CNS(=O)(=O)c2cccc3cccnc23)CC1 (centres undefined)	·	–	·	–	–
CCOC1=CC2=C(C(=O)C(Cl)=CC2=O)[C@@H]2CN(S(=O)(=O)c3ccc(C)cc3)[C@@H](c3ccccc3)[C@H]12	·	·	·	·	46
CN(c1ccccc1)S(=O)(=O)c1cccc(C(=O)OCC(=O)Nc2ccc(C(N)=O)cc2)c1	·	·	·	·	–
COc1ccc(Cl)cc1C(=O)NNC(=O)COC(=O)CC(NC(C)=O)c1ccccc1 (centres undefined)	·	·	·	·	–
O=C(Nc1ccccn1)c1cccc(S(=O)(=O)N2CCCC2)c1	·	–	·	–	–
CCCCCCCNC1=CC(=O)CC(c2ccco2)C1 (centres undefined)	–	93	–	+	–
Cc1nccn1CCCNCc1c(C(=O)N2CCCCCCC2)nc2ccc(Cl)cn12	–	–	–	–	–
Nc1cccc(C(=O)N/N=C/c2ccsc2)c1	–	84.3	–	+	–
CC1Cc2ccccc2N1C(=O)CN1C(=O)NC(C)(c2ccc3c(c2)OCCO3)C1=O (centres undefined)	–	0.5	–	+	–
CCN1CCN(CCNC(=O)c2ccc(/C=C3/Sc4ccccc4N(Cc4cccc(Cl)c4)C3=O)cc2)CC1	–	–	36	–	–
CCC(NC(=O)Nc1cc(C)on1)(C(F)(F)F)C(F)(F)F	3.2	–	–	–	–
Cc1cccc(NC2(C(F)(F)F)N=C3SCCN3C2=O)n1 (centres undefined)	–	–	–	–	40
Cc1ccc(NC(=O)c2cc(N3C(=O)C=CC3=O)ccc2N2CCOCC2)cc1Cl	–	–	–	–	–
NS(=O)(=O)c1ccc(NC(=O)COC(=O)c2ccc3c(c2)OCCO3)cc1	–	+	–	+	–
CCOC(=O)N1CCN(C(=O)CNS(=O)(=O)c2cccs2)CC1	–	–	–	–	–
O=[N+]([O-])c1ccc(C2=Nn3cnnc3SC2)cc1	–	–	62	–	–
NS(=O)(=O)c1ccc(-c2ccc(C=O)o2)cc1	–	–	–	–	–
O=C(Nc1cccc(F)c1)N1CCN(C(=O)c2ccco2)CC1	·	–	·	–	–
O=C(/C=C/c1ccco1)OCc1nnc(-c2ccc(Cl)cc2)o1	–	56.9	–	+	–
C/C(CC(=O)Nc1cccc(Cl)c1Cl)=N\NC(=O)c1ccccc1N	–	–	–	–	–
Cc1ccccc1NC(=O)CSc1ccc(-c2ccco2)nn1	–	?	–	+	–
Fc1ccccc1Oc1nc(-c2ccncc2)nc2ccccc12	–	–	–	–	–
Cc1ccc2c(c1)N(C(=O)c1ccco1)C(C)(C)c1ssc(=S)c1-2	–	+	–	+	–
CCNC(=O)COC(=O)c1cc(-c2ccco2)nc2ccccc12	–	89	–	+	–
COC(=O)Nc1ccc(S(=O)(=O)N2CCC(C(=O)NCc3ccc4c(c3)OCO4)CC2)cc1	·	·	·	·	–
SMILES	PERK inhibitor	eIF4H inh	eIF4E-4G inh	PABP FP inh	MLLE-PAM2 inh
CN(Cc1cc(=O)[nH]c2ccccc12)C(=O)c1ccccc1	–	–	–	–	–
CC(OC(=O)CSc1ccc([N+](=O)[O-])cc1)C(=O)NC1CC1 (centres undefined)	·	·	·	·	42
O=C(O)COc1ccc2c(c1)O/C(=C\c1ccco1)C2=O	·	76.6	·	+	–
CCC(=O)N1CCN(c2ccc(NC(=S)NC(=O)c3cccc([N+](=O)[O-])c3)cc2)CC1	–	–	–	–	43
CCC(=O)N1CCN(c2ccc(NC(=S)NC(=O)COc3ccccc3)cc2)CC1	–	–	–	–	–
Fc1ccc(-c2nc3c(Cl)cc(C(F)(F)F)cn3c2Cl)cc1	–	?	–	–	42.7
c1ccc(C[n+]2csc3ccccc32)cc1	–	–	–	–	43
O=C1ON=C(c2ccccc2)/C1=C/c1ccc(O)c(O)c1	·	–	·	+	–
